These results are taken from PubChem BioAssay (EPA / NIEHS).

Settings in all cases: primary human HUVEC with PBMC; actives raise or lower the signal
Read-out in assay [1]: Monocyte Chemoattractant Protein-1 (MCP1), CCL2 (gene 6347)
Briefly: BSK_LPS_MCP1: BioMAP Diversity Plus: LPS Assay for Monocyte Chemoattractant Protein-1 (MCP1) Biomarker Activity (AID 2283081). The gist of the method: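 Secreted MCP-1 read by ELISA at 24 h post-dosing in an LPS-activated co-culture of endothelial cells with peripheral blood mononuclear cells. Fits run in both directions, DMSO as baseline; parallel SRB staining tracks overt cytotoxicity.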

A short description of assay [2]: BSK_LPS_PGE2: BioMAP Diversity Plus: LPS Assay for Prostaglandin E2 (PGE2) Biomarker Activity (AID 2283082). The gist of the method:
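Compounds were added to the LPS co-culture of endothelium and PBMC, and PGE2 was measured by ELISA after 24 h. Responses in either direction were fitted with DMSO as baseline.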

Read-out in assay [3]: Macrophage colony-stimulating factor (MCSF), CSF1 (gene 1435)
Briefly: BSK_LPS_MCSF: BioMAP Diversity Plus: LPS Assay for Macrophage colony-stimulating factor (MCSF) Biomarker Activity (AID 2283083). In a few lines: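 Bidirectional fitting against DMSO was applied to M-CSF levels read by ELISA at 24 h post-dose. The system pairs human umbilical vein endothelium with peripheral blood mononuclear cells; parallel SRB staining tracked cytotoxicity.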

Read-out in assay [4]: Tissue Factor, F3 (gene 2152)
Briefly: BSK_LPS_TissueFactor: BioMAP Diversity Plus: LPS Assay for Tissue Factor Biomarker Activity (AID 2283084). In a few lines:
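Compound was added to an endothelial cell/PBMC co-culture, and after 24 h tissue factor (CD142) was read by ELISA. Gain or loss of signal was fitted against a DMSO baseline, and parallel SRB staining (560 nm) tracked overt cytotoxicity.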

Read-out in assay [5]: Tumor necrosis factor (Homo sapiens) (UniProt P01375)
Briefly: BSK_LPS_TNFa: BioMAP Diversity Plus: LPS Assay for Tumour Necrosis Factor alpha (TNFa) Biomarker Activity (AID 2283085).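 For AC50: TNFa protein level quantified by ELISA in the co-culture.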 The gist of the method:
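Cells (umbilical vein endothelium plus peripheral blood mononuclear cells) were dosed with chemical, incubated 24 h, then TNFa was quantified by ELISA; values derive from bidirectional fitting with DMSO as baseline.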

Read-out in assay [6]: Vascular cell adhesion molecule 1 (VCAM1), VCAM1 (gene 7412)
Briefly: BSK_LPS_VCAM1: BioMAP Diversity Plus: LPS Assay for Vascular cell adhesion molecule 1 (VCAM1) Biomarker Activity (AID 2283086). In a few lines: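 Cells are dosed in an LPS-stimulated endothelial/mononuclear co-culture and, after 24 h, VCAM-1 is quantified by ELISA. Activity in either direction is fitted relative to the DMSO negative control.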

Read-out in assay [7]: CD38, CD38 (gene 952)
As to the kind of experiment: BSK_SAg_CD38: BioMAP Diversity Plus: SAg Assay for CD38 Biomarker Activity (AID 2283087). In a few lines:
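CD38 quantified by ELISA (fluorescence) in a superantigen-activated endothelial cell–PBMC co-culture at 24 h post-dose. Activity fitted in both directions relative to DMSO; parallel SRB and Alamar Blue cytotoxicity read-outs.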

Read-out in assay [8]: CD40, CD40 (gene 958)
Briefly: BSK_SAg_CD40: BioMAP Diversity Plus: SAg Assay for CD40 Biomarker Activity (AID 2283088). In a few lines: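 CD40 is measured by fluorescence ELISA in an endothelial/PBMC primary human co-culture at 24 h post-dose. Fitting is bidirectional, DMSO baseline. Parallel SRB staining (560 nm) flags cytotoxicity.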

Read-out in assay [9]: CD69, CD69 (gene 969)
Briefly: BSK_SAg_CD69: BioMAP Diversity Plus: SAg Assay for CD69 Biomarker Activity (AID 2283089).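 For AC50: cell surface CD69 protein quantified by ELISA with fluorescence detection.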 In a few lines: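 Endothelial/PBMC co-culture; chemical added; 24 h incubation; CD69 ELISA with fluorescence detection; bidirectional fit vs DMSO.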

Read-out in assay [10]: Monocyte Chemoattractant Protein-1 (MCP1), CCL2 (gene 6347)
As to the kind of experiment: BSK_SAg_MCP1: BioMAP Diversity Plus: SAg Assay for Monocyte Chemoattractant Protein-1 (MCP1) Biomarker Activity (AID 2283090). In a few lines:
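Values derive from bidirectional fitting of ELISA-measured MCP1 against DMSO controls. Readings were taken 24 h after dosing human vascular endothelial cells co-cultured with peripheral blood mononuclear cells under superantigen stimulation.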

Active and inactive are the calls of the source. Rule for the calls: active = hit-call score of the fitted dose curve at least 0.9, where 1 is the maximum; inactive = score below 0.9.

Sequence of Tumor necrosis factor (Homo sapiens) (P01375 whole entry, looked up): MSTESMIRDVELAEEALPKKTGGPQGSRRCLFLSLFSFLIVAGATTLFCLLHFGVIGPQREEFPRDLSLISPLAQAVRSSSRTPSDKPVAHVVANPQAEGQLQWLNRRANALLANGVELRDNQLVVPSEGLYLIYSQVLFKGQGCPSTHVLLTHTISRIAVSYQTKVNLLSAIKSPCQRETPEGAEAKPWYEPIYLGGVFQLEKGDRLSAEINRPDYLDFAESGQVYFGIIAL

For `O=C(O)c1ccc2c(c1)nc(C(=O)NC1CCN(C3CC3)CC1)n2Cc1cc(-c2ccc(Cl)s2)on1`, the outcome in assay [1], in assay [2], in [3], in [4], in [5] and in [6] was inactive. For the same compound, the outcome in assay [7], in assay [8], in [9] and in assay [10] was inactive.

A word on the AC50: it is the midpoint of the concentration-response curve, whichever way the signal moves. On to `C[C@]12C=CC(=O)C=C1CC[C@H]1[C@@H]3C[C@@H](O)[C@](O)(C(=O)CO)[C@@]3(C)C[C@H](O)[C@@]12F`, for which the result in assay [1], in [2], in assay [3], in assay [4], in [6] and in [7] was inactive. Also, the result in assay [8] and in [9] was inactive. The results for the AC50 in assay [5] and in [10] were 0.557 µM (active) and 5.08 µM (active), respectively.

For `C[C@@H](Oc1ccc(CNC(=O)c2cccnc2Oc2ccc3c(c2)OCO3)c(F)c1)C(=O)O`, the outcome in assay [1], in assay [2], in assay [3], in [4], in assay [6] and in assay [7] was inactive. Moreover, the outcome in assay [8], in assay [9] and in assay [10] was inactive. Also, in [5], the AC50 was 2.29 µM (active).

In the case of `O=S(=O)(O)CCC(F)(F)C(F)(F)C(F)(F)C(F)(F)C(F)(F)C(F)(F)F`, the result in assay [1], in assay [2], in assay [3], in assay [5], in [6] and in [7] was inactive. In addition, the outcome in assay [8], in assay [9] and in [10] was inactive.

On to `CCOc1ccc2[nH]cc(C(=O)NCc3ccccc3)c(=O)c2n1`, for which the outcome in [1], in [2], in assay [3], in assay [4], in assay [5] and in assay [6] was inactive. Further, the result in assay [7], in assay [8], in assay [9] and in [10] was inactive.

As for `c1ccc2cc3ccccc3cc2c1`, the outcome in assay [1], in [2], in [3], in [5], in assay [6] and in [7] was inactive. Moreover, the result in assay [8], in [9] and in [10] was inactive.

As for `CC1(C)C(=O)N(Cl)C(=O)N1Cl`, the outcome in assay [1], in assay [2], in assay [3], in [5], in [6] and in assay [7] was inactive. In addition, the outcome in assay [8], in assay [9] and in assay [10] was inactive.

On to `CNC(C)=O`, for which the result in assay [1], in [2], in assay [3], in assay [5], in [6] and in assay [7] was inactive. For the same compound, the result in assay [8], in assay [9] and in assay [10] was inactive.

With `O=S(=O)(O)c1ccc(N=Nc2c(O)ccc3cc(S(=O)(=O)O)ccc23)cc1`, the outcome in assay [1], in assay [2], in assay [3], in assay [4], in [5] and in assay [6] was inactive. In addition, the result in [7], in assay [8], in assay [9] and in assay [10] was inactive.

Consider `CCCCOC(=O)c1ccccc1`, for which the outcome in [1], in assay [2], in assay [3], in [4], in assay [5] and in assay [6] was inactive. In addition, the outcome in assay [7], in assay [8], in assay [9] and in assay [10] was inactive.

With `S=P(N1CC1)(N1CC1)N1CC1`, the outcome in [1], in assay [2], in [3], in [5], in assay [6] and in assay [7] was inactive. In addition, the result in assay [8], in assay [9] and in [10] was inactive.

As to `NC(=O)N1c2ccccc2C=Cc2ccccc21`, the outcome in assay [1], in assay [2], in assay [3], in assay [4], in assay [5] and in assay [6] was inactive. Also, the outcome in assay [7], in [8], in assay [9] and in assay [10] was inactive.

Consider `COS(C)(=O)=O`, for which the outcome in [1], in assay [2], in [3], in assay [4], in assay [5] and in assay [6] was inactive. In addition, the result in [7], in [8], in assay [9] and in assay [10] was inactive.

Take `Cc1nccn1-c1ccc(Sc2cccc(C3(C(N)=O)CCOCC3)c2)cc1`: the result in [1], in assay [2], in assay [3], in assay [4] and in [5] was inactive. Moreover, the AC50 in assay [6] was 6.8 µM (active); in assay [7], 5.57 µM (active); in assay [8] it was 4.56 µM (active); in assay [9], 6.87 µM (active); in assay [10] it was 6.58 µM (active).

`C=CN1CCCC1=O`: the outcome in assay [1], in assay [2], in assay [3], in assay [4], in [5] and in assay [6] was inactive. In addition, the outcome in [7], in [8], in [9] and in assay [10] was inactive.

Consider `c1ccc2c(c1)-c1cccc3c1c-2cc1ccccc13`, for which the result in assay [1], in assay [2], in assay [3], in assay [5], in assay [6] and in assay [7] was inactive. The result in [8], in [9] and in assay [10] was inactive. For the same compound, the AC50 in [4] was 0.552 µM (active).

Take `O=C(NO)C1(NS(=O)(=O)c2ccc(Oc3ccc(F)cc3)cc2)CCOCC1`: the result in [1], in [2], in assay [3], in assay [6], in [7] and in assay [8] was inactive. Further, the outcome in [9] and in assay [10] was inactive. The AC50 in [5] was 3.97 µM (active).

As to `CCn1nc(C)c2c1C(=O)NCC(c1ccc(O)cc1)=N2`, the outcome in assay [1], in assay [2], in assay [3], in assay [4], in assay [6] and in [9] was inactive. The AC50 in [5] was 0.78 µM (active); in assay [7] it was 8.91 µM (active); in assay [8], 20 µM (active); in assay [10] it was 4.49 µM (active).

For the compound `Cc1ncc([C@@H](CCCCCCc2ccc3c(n2)NCCC3)CC(=O)O)cn1`, the result in assay [1], in assay [2], in [3], in assay [4], in [5] and in assay [6] was inactive. Moreover, the result in assay [7], in assay [8], in assay [9] and in assay [10] was inactive.

Regarding `NC(=O)NN=Cc1ccc([N+](=O)[O-])o1`, the outcome in assay [1], in assay [2], in assay [3], in assay [4], in assay [5] and in assay [7] was inactive. Further, the result in assay [8], in assay [9] and in assay [10] was inactive. In addition, the AC50 in assay [6] is 12.4 µM (active).

`Nc1ccn([C@@H]2O[C@H](CO)[C@@H](O)[C@@H]2O)c(=O)n1`: the outcome in assay [1], in assay [2], in [3], in assay [5], in assay [6] and in assay [7] was inactive. The result in [8], in assay [9] and in [10] was inactive.
